Compound activity deposited in PubChem BioAssay by National Center for Advancing Translational Sciences (NCATS).
HP1b chromo inh – inhibitors of HP1-beta chromodomain binding to methylated histone tails; 390,000 compounds, 0.56% hits; AlphaScreen HP1-beta / biotin-H3K9me3 peptide binding; P83916; Potency, µM (top dose mostly 114 µM), hits mostly inhibitors; note: nearly all actives have a fitted effect of over 70% in size
Target sequence (P83916 whole entry, looked up): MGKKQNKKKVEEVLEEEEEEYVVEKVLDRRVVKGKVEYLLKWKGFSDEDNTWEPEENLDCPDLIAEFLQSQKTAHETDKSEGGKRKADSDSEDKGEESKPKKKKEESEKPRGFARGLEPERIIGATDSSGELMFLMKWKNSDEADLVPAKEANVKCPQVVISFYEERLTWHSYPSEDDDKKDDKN
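Compound inhibition of the preformed complex between 50 nM HP1-beta and 50 nM biotinylated H3K9me3 peptide was read by AlphaScreen. Buffer was PBS pH 7.4 with 0.01% Tween-20. Incubations ran 30 min at room temperature, with 10 ug/mL donor/acceptor beads.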
G9a block – G9a (human) methyltransferase inhibition | Potency, µM (titrated, usually from 102 µM), most hits filed as inhibitors | G9a H3K9 monomethylation, AlphaScreen, 2 h | Q96KQ7 | 350,000 compounds, 8.8% hits; note: nearly all actives have a fitted effect of over 75% in size
Target sequence (Q96KQ7 913-1193 limits assumed): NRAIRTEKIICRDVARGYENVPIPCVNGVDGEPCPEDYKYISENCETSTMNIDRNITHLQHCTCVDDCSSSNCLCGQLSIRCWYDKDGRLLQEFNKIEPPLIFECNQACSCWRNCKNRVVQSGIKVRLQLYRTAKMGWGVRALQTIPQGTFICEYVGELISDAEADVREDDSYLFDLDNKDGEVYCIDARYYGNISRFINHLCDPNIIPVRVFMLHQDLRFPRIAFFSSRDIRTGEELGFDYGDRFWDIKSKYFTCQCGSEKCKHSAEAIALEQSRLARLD
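AlphaScreen read-out: biotin-H3K9 peptide (500 nM) methylation by 20 nM enzyme with 20 uM SAM, 2 h at room temperature after 15 min compound preincubation; anti-monomethyl H3K9 antibody plus donor/acceptor beads, 10 min dark.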
CtBP-E1A blk – CtBP/E1A binding inhibition; AlphaScreen GST-E1A/His-CtBP binding, 1536-well; active compounds read low; activity change, % (no concentration beside the values); 340,000 compounds, 0.49% hits; AID 651724; in the data active = activity change below about -65%; inconclusive = mostly about -30% to -63%
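In 5 uL wells, 23 nL compound meets equimolar GST-E1A and His-CtBP (5X stock 125 nM each) for 2 h, 37 °C. Beads (5X, 50 ug/mL) then 1 h, 37 °C, dark.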
JMJD2A Tudor inh – blocks the human JMJD2A Tudor domain. 390,000 compounds, 4.4% hits. O75164. Potency, µM (doses to about 114 µM), most hits filed as inhibitors. AlphaScreen JMJD2A-Tudor / H3K4me3 peptide binding; note: nearly all actives have a fitted effect of over 50% in size
BAZ2B inh – blocks human BAZ2B | 360,000 compounds, 4.4% hits | Q9UIF8 | AlphaScreen BAZ2B-H3K14Ac peptide displacement | Potency, µM (titrated, usually from 114 µM), actives largely listed as inhibitors; note: nearly all actives have a fitted effect of over 60% in size
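AlphaScreen displacement: compounds (up to 110uM) incubated 30 min at room temperature with a preformed 50 nM BAZ2B/50 nM biotinylated H3K14Ac peptide complex in PBS pH 7.4 with Tween-20. Donor and acceptor beads at 10 ug/mL final added, 20 min light-protected before reading.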
Six1-Eya2 inh – inhibitors of human Six1/Eya2 interaction. AlphaScreen GST-Six1/His-Eya2 binding, biochemical; active compounds read low. activity change, % (no concentration beside the values). 360,000 compounds, 0.56% hits; in the data active = activity change below about -65%; inconclusive = mostly about -30% to -63%
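Six1/Eya2 binding was read as AlphaScreen signal after compounds were pinned into GST-Six1 plus His-tagged Eya2 (5X stock 250/500 nM) in pH 8.0 Tris/NaCl/TCEP buffer, beads added, then incubated 1 h, 37 C, dark.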
Numbers stand for hits; n = inactive; u = inconclusive; x = no result given; ! = repeats disagree; [ ] = dose if it differs, or a comment. Compounds with a hit are over-represented: about 10% of the library has one in this group of screens. Unless noted, calls come from the whole dose curve; as a rule, active = well fitted inhibition curve with a large enough effect; inconclusive = small, poorly fitted or top-dose-only effect; inactive = no such curve, though single readings can be large or run the other way.

SMILES | HP1b chromo inh | G9a block | CtBP-E1A blk | JMJD2A Tudor inh | BAZ2B inh | Six1-Eya2 inh
CCC(C)N1C(=O)/C(=C\c2cnc(N(C)C)nc2)C(=O)NC1=S (centres undefined) | n | 7.9µM | n | u | u | n
Nn1c(COc2ccc(Cl)cc2)n[nH]c1=S | n | 1.8µM | n | 32µM | n | n
CCCCCCCSc1cc(OC)c(CCNC)cc1OC | u | 22.4µM | u | 44.7µM | 20µM | u
c1ccc(N2CC[C@@]3(CCCNC3)C2)cc1 | x | n[12.7 µM] | x | x | x | x
CC[C@@]1(O)C(=O)OCc2c1cc1n(c2=O)Cc2cc3ccccc3nc2-1 | n | 45µM! | x | n | n | x
CC1OC1P(=O)(O)O (centres undefined) | x | 25.1µM! | x | x | x | x
Cc1ccccc1C1=NCC(=O)N(CC(=O)NCc2ccco2)c2sc3c(c21)CCCC3 | n | n[12.7 µM] | n | 89.1µM | n | n
Cc1ccccc1-n1c(C)cc(/C=C2/C(=O)NC(=O)N(Cc3ccco3)C2=O)c1C | n | u | x | 28µM | u | n
Cc1ccc(C=C2C(Cl)=C(Cl)C(Cl)=C2Cl)cc1 | 15.8µM | 8.91µM | n | 14.1µM | 20µM | n
C[C@]12CCC3C(CC[C@H]4CC(O)CC[C@]34C)C1CC/C2=N/NC(=O)c1ccncc1 (some centres undefined) | n | n | n | n | n | n
CCCCCCOc1ccc(CN2CCN(CC)CC2)cc1 | n | 56.2µM | n | n | u | n
O=C(Nc1nnc(SCc2ccccc2Cl)s1)C1COc2ccccc2O1 (centres undefined) | n | n | n | n | n | n
COc1cc2c(cc1O)C[C@H]1NCCc3cc4c(c-2c31)OCO4 | n | u | -79.3 | 22.4µM | 22.4µM | -65.2
CCOP(=O)(Cc1cc(C(=O)CC)c(C)o1)OCC | n | 8.91µM | n | n | n | n
Nc1cc(Cl)c2nonc2c1[N+](=O)[O-] | n | 31.6µM | n | n | n | n
COc1ccc2c(c1O)-c1cccc3c1C(C2)N(C)CC3 (centres undefined) | x | n[12.7 µM] | x | x | x | x
COc1ccc(C(=O)N/N=C/C23CC[C@@H](O)CC2(O)CC[C@@H]2[C@@H]3CCC3(C)C(C4=CC(=O)OC4)CCC23O)cc1 (some centres undefined) | n | 50.1µM | n | n | n | n
Cc1cc(OC(C)C(=O)NCc2cccnc2)c2c3c(c(=O)oc2c1)CCC3 (centres undefined) | n | n | n | 89µM | n | n
ClC(Cl)(Cl)Cl | x | n | x | x | x | x
Fc1ccc(CCNCc2cccc(Cl)c2)cc1 | n | n[0.501 µM] | n | n | n | n
Cc1ccc(N2C(=O)NC(=O)/C(=C/c3ccc(-c4ccc(C(=O)O)c(Cl)c4)o3)C2=O)cc1 | n | 10µM | n | n | u | n
CCC(C)N1C(=O)/C(=C\c2ccc(N3CCCCCC3)cc2)C(=O)NC1=S (centres undefined) | u | 3.5µM | n | u | 45µM | n
COc1ccc(S(=O)(=O)N2Cc3cnnn3-c3ccccc3C2C#N)cc1 (centres undefined) | n | x | n | n | x | n
CCOC(=O)c1cc(CC)sc1/N=C/c1c(O)[nH]c(=S)[nH]c1=O | n | u | n | n | n | n
c1ccc2sc(C3(NCC4CC4)CCCCC3)cc2c1 | x | n | x | x | x | x
SMILES | HP1b chromo inh | G9a block | CtBP-E1A blk | JMJD2A Tudor inh | BAZ2B inh | Six1-Eya2 inh
C=CCN1CC[C@]23CCCCC2[C@H]1Cc1ccc(O)cc13 (some centres undefined) | x | n[12.7 µM] | x | x | x | x
CCN1C[C@]2(C)CC[C@H](OC)[C@@]34[C@@H]2[C@H](OC(C)=O)[C@]2(OCO[C@@]25C[C@@H](OC)[C@@H]2C[C@@]3(O)[C@H]5[C@@H]2OC)[C@H]14 | x | n[21.5 µM] | x | x | x | x
c1ccc(N2CCCC3(CCNCC3)C2)cc1 | x | n[12.7 µM] | x | x | x | x
CN1C(=O)N(C)C(=O)C2(Cc3ccccc3N3CCCC32)C1=O (centres undefined) | n | n[12.7 µM] | n | n | n | n
O=C(CNC(=O)c1cccs1)NCC(=O)OCC(=O)c1ccc([N+](=O)[O-])cc1 | n | 44.7µM | n | n | x | n
Cc1ccc(CNCc2c(C(=O)O)n(Cc3ccccc3C)c3cc(C)ccc23)cc1 | n | n | x | n | n | x
O=C1CC(=O)N(c2ccc(Cl)cc2Cl)C(=O)N1 | n | 44.7µM | n | n | n | n
CC(C)CN1CC2(CCN(C(=O)c3ccncc3)CC2)C1 | x | n[12.7 µM] | x | x | x | x
COc1ccc2ccccc2c1CNCCc1ccccc1 | n | x | x | n | n | n
CN(C)CCC=C1c2ccccc2CCc2ccccc21 | n | n | n | n | n | n
COc1ccccc1N1C(=O)NC(=O)/C(=C/c2ccc3c(c2)Cc2ccccc2-3)C1=O | n | u | n | 79µM | 50µM | n
c1ccc2c(CN3CCCCCCC3)c[nH]c2c1 | n | u | n | 28µM | n | n
COCCN1C(=NCCCOC(C)C)N[C@@H](c2ccccc2)C(C(=O)OC)=C1C | n | x | n | u | n | n
COC(=O)C(N)CCCN=C(N)N[N+](=O)[O-] (centres undefined) | x | n[12.7 µM] | x | x | x | x
C[C@H](N)[C@@H](O)c1ccccc1 | x | n[21.5 µM] | x | x | x | x
CCCCOP(=O)(c1ccc(N(C)C)cc1)C(Nc1ccccc1)c1ccccc1 (centres undefined) | n | 45µM | n | u | u | u
CCCC1(CCO)C(=O)NC(=S)NC1=O | n | x | n | 20µM | x | n
Cc1cc(/C=C2\C(=O)NC(=O)N(Cc3ccco3)C2=O)c(C)n1-c1ccc(O)cc1 | u | u | n | u | u | u
O=[N+]([O-])c1ccc(-c2ccccc2)c([As](=O)(O)O)c1 | n | 13µM | x | n | u | n
O=C(CSc1ccccn1)Nc1cccc2ccccc12 | n | u | n | n | n | n
NCC1O[C@@H](O[C@H]2C(O)C(O[C@@H]3C(O[C@H]4OC(CO)C(O)C(O)C4N)C(N)CC(N)[C@H]3O)O[C@@H]2CO)C(N)C(O)C1O (some centres undefined) | x | n[2.33 µM] | x | x | x | x
c1cc2c(c(N3CCNCC3)c1)OCCO2 | x | n | x | x | x | x
Nc1ccc(N)cc1 | x | 12.6µM | x | x | x | x
Cc1ccc(-n2c(C)cc(/C=C3/C(=O)NC(=O)N(Cc4ccco4)C3=O)c2C)cc1 | n | u | n | u | 35µM | n
Cc1[nH]c2ccccc2c1CN(C)C | x | n[2.33 µM] | x | x | x | x
